Test results: PubChem BioAssay AID1259341 (Broad Institute, 2017)
Activity calls are given as the source filed them.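 The calls were made as follows: active = activity change under -35% in any replicate well, with more than 20 beads read in that well; inactive = the rest.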

Target: Caspase recruitment domain-containing protein 9 (Homo sapiens) + E3 ubiquitin-protein ligase TRIM62 (Homo sapiens) (UniProt Q9H257+Q9BVG3)
Test: CARD9/TRIM62 protein interaction inhibitors – cell lysate, HEK293FT lysates, Luminex bead ELISA, primary screen (AID 1259341);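 also: PE anti-Flag signal of Flag-CARD9 captured by myc-TRIM62 beads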
Conditions: PE fluorescence, hits give low values, concentration not given here

Caspase recruitment domain-containing protein 9 (Homo sapiens) + E3 ubiquitin-protein ligase TRIM62 (Homo sapiens), sequence (Q9BVG3 whole entry, looked up, the tested form may be a part): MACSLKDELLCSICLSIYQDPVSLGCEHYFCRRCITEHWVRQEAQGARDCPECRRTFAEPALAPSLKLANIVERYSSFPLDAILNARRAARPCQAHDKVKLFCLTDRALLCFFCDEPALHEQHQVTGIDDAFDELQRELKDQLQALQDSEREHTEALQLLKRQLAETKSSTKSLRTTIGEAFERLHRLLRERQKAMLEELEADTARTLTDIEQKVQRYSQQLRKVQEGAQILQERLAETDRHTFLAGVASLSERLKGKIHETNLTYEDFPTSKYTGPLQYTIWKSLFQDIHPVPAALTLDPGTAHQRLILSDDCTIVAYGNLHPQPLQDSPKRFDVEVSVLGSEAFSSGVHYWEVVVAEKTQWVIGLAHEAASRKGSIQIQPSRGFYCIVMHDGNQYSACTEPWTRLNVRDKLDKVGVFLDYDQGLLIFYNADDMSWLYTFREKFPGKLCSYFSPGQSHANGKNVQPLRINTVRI
Caspase recruitment domain-containing protein 9 (Homo sapiens) + E3 ubiquitin-protein ligase TRIM62 (Homo sapiens), sequence (Q9H257 whole entry, looked up, the tested form may be a part): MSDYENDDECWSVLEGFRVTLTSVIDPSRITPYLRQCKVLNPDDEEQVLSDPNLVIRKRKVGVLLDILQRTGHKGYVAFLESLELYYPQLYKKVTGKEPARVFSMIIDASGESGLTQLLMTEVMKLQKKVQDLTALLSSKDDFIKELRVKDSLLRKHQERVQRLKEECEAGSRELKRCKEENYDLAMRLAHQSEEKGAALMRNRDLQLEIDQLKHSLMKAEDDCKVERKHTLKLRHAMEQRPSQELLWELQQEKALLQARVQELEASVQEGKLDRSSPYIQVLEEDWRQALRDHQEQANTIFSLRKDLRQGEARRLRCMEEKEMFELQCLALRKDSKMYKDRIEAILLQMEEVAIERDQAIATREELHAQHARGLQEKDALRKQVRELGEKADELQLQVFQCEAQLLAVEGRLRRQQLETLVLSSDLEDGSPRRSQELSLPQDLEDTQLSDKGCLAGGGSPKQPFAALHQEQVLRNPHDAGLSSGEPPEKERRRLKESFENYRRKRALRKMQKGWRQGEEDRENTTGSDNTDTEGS

Row | Compound | activity change, negative = inhibition
1 | CC(=O)c1sc2nc(-c3ccco3)ccc2c1N | -8.74% (inactive)
2 | O=C(N/N=C/C=C/c1ccco1)c1cncc(Br)c1 | -8.78% (inactive)
3 | Cc1ccc(S(=O)(=O)Nc2ccc3c(c2)C(=O)N([C@H](C)CO)C[C@H](C)[C@@H](CN(C)C(=O)C2CCCCC2)OCCCC[C@H](C)O3)cc1 | 6.06% (inactive)
4 | COCC(=O)N1CCCC2(CCN(CCN3CCCC3)C2=O)C1 (stereo unspecified) | -5.85% (inactive)
5 | Cc1c(/C=C/c2nc3ccccc3c(=O)n2-c2ccccn2)c2ccccc2n1C | -1.2% (inactive)
6 | O=C(COC(=O)c1cc(-c2ccco2)nc2ccccc12)NCc1ccc2c(c1)OCO2 | 3.18% (inactive)
7 | CN1C(=O)C(c2ccccc2[N+](=O)[O-])C(=O)c2ccccc21 (stereo unspecified) | 3.98% (inactive)
8 | NC(=O)C1(N2CCCCC2)CCN(c2ncc(NC(=O)c3cccs3)cc2C(=O)O)CC1 | -9.12% (inactive)
9 | O=C1CC2(CCN(C(=O)Nc3ccccc3)CC2)CN1Cc1ccc(Cl)cc1 | -3.18% (inactive)
10 | C[C@H](CO)N1C[C@H](C)[C@@H](CN(C)CC2CCCCC2)OCCCC[C@H](C)Oc2ccc(NS(=O)(=O)c3ccc(Cl)cc3)cc2C1=O | 8.08% (inactive)
11 | CC1CCN(c2nc(-c3ccco3)c3c(c2C#N)CC(C)(C)OC3)CC1 | 5.51% (inactive)
12 | CN(C)c1ccc(CN2C[C@H]3CC[C@@H]2CN(C(=O)c2ccncc2)C3)cn1 | 1.51% (inactive)
13 | CC(=O)c1cccc(OCC(=O)N(C)CC(=O)NCc2ccco2)c1 | -22.5% (inactive)
14 | COc1ccc(-n2c(C)c3c(OC)cccc(=O)c3c2C)cc1 | 3.94% (inactive)
15 | O=S(=O)(Nc1nccs1)c1ccc(-n2cccc2)cc1 | 3.9% (inactive)
16 | O=c1/c(=C/c2ccco2)sc2nc3ccccc3n12 | 0.484% (inactive)
17 | CCCN1CCCn2nc(CNC(=O)[C@H]3CC[C@@H](N)C3)cc2C1 | -7.32% (inactive)
18 | CCOc1ccc(-n2c3nc4ccccc4nc3c3c(=O)n(Cc4ccco4)cnc32)cc1 | 6.8% (inactive)
19 | N#Cc1c(NC(=O)CSc2nc3ccccc3o2)sc2c1CCC2 | 2.26% (inactive)
20 | O=C1c2cccnc2C(=O)N1Cc1ccc(S(=O)(=O)NCc2ccco2)cc1 | 29.2% (inactive)
21 | COc1ccc(S(=O)(=O)Nc2ccc3c(c2)C(=O)N([C@H](C)CO)C[C@H](C)[C@@H](CN(C)CC2CCCCC2)OCCCC[C@H](C)O3)cc1 | 5.92% (inactive)
